Our source for the outcome values is PubChem BioAssay (NCATS).

Structures are written as SMILES. Records with an inconclusive call do not appear. Active and inactive are the calls of the source. Calls follow the shape of the dose curve; as a rule, active = well fitted inhibition curve with a large enough effect; inconclusive = small, poorly fitted or top-dose-only effect; inactive = flat fitted curve, though single readings scatter. Where a SMILES comes first, the peptide text is derived from it. [ ]: non-standard residue; d: D form. 2Abz = Nc1ccccc1C(=O)O

The assay deals with NIH3T3. Nature of the assay: qHTS assay to identify novel small-molecules to repurpose for Merkel cell carcinoma treatment (AID 1296009). Also: nearly all actives have a fitted effect of over 60% in size. As to conditions: MCC and control cell lines, CellTiter-Glo viability, 72 h; at 44.8 µM (top of the series) unless noted. The method in brief: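 Cell viability, measured as CellTiter-Glo luminescence, was normalized between DMSO and no-cell wells. The cells had been exposed to 8- or 11-point compound dilutions for 72 hr at 37 degree celsius.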
Regarding `CC(=O)O[C@H](C[C@@H](C)[C@H]1C(=O)[C@H](O)[C@@]2(C)[C@@H]3CCC4C(C)(C)[C@@H](O[C@@H]5OC[C@H](O)[C@H](O)[C@H]5O)CC[C@@]45C[C@@]35CC[C@]12C)[C@@H]1OC1(C)C` (stereo partly drawn), the outcome is “inactive [at 17.4 µM]”.

With `CC1OC(OC2C(C)OC(OC3C(OC(=O)/C=C/c4ccc(O)cc4)C(CO)OC(OC4(COC(=O)/C=C/c5ccc(O)cc5)OC(CO)C(O)C4O)C3OC3OCC(O)(CO)C3O)C(O)C2O)C(O)C(O)C1O` (stereo not drawn), the outcome is “inactive [at 9.27 µM]”.

As to `CC(/C=C/[C@]1(O)[C@@]2(C)CO[C@@]1(C)C[C@@H](O)C2)=C\C(=O)O[C@@H]1O[C@H](CO)[C@@H](O)[C@H](O)[C@H]1O`, the outcome is “inactive [at 17.4 µM]”.

With `C=C1C(=O)OC2CC(C)=C(C(C)CCCO[C@@H]3O[C@H](CO)[C@@H](O)[C@H](O)[C@H]3O)C(O)C12` (stereo partly drawn), the outcome was “inactive [at 17.4 µM]”.

Take `O=C(O[C@H]1[C@@H]2C[C@@H]3OC[C@@](O)([C@H]2[C@H](O[C@@H]2O[C@H](CO)[C@@H](O)[C@H](O)[C@H]2O)O3)[C@@H]1O)c1ccccc1`: the outcome is “inactive [at 17.4 µM]”.

`CC(=O)c1c(C)cc(O)cc1O[C@@H]1O[C@H](CO)[C@@H](O)[C@H](O)[C@H]1O`: the compound was called inactive.

Consider `CC1CCC(=O)CC(O)C(O)CC(=O)O1` (stereo not drawn), for which the result was inactive.

For the compound `CC1(C)CC2C(O)C3=C(CC(C)(O)C2C1)C(=O)OC3O` (stereo not drawn), the outcome was inactive.

With `CC[C@H](/C=C/[C@@H](C)[C@H]1CC[C@H]2[C@@H]3CC=C4C[C@@H](O)CC[C@]4(C)[C@H]3CC[C@]12C)C(C)C`, the outcome is “inactive [at 4.96 µM]”.

Consider `CC(=O)O[C@H]1[C@H](C)[C@@H](O)[C@H]2[C@@H]1C=C(C(=O)O)[C@H]1C[C@@H]3[C@H]([C@H]21)[C@H]1C(=O)O[C@@H]2CC[C@@]3(C)O[C@]1(O)[C@@H]2C`, for which the outcome is “inactive [at 17.4 µM]”.

As to `CC(=O)OC(CSC1CCC(=O)OC(C)CCC(=O)C1)C(=O)O` (stereo not drawn), the result was inactive.

For `CC(/C=C/C1(O)C(C)CC(O)CC1(C)C)OC1OC(CO)C(O)C(O)C1O` (stereo not drawn), the result was inactive.

As for `CC(=O)N[C@H]1CCN(c2ccc(C3=NOC(CN[S+](=O)([O-])C(C)C)C3)cc2F)C1` (stereo partly drawn), the compound was called inactive.

`CC1CCC2C(C)(C)C(O)CCC2(C)C12Cc1c(O)cc3c(c1O2)C(N)=NC3` (stereo not drawn): the compound was called inactive.

As for `CNC(=O)Nc1ccc(OC)c(NC(=O)NC(=O)c2cc(F)c(F)cc2Cl)c1`, the compound was called inactive.

Consider `CCCC(N[C@@H](C)C(=O)N1[C@H](C(=O)O)C[C@@H]2CCCC[C@@H]21)C(=O)OCC` (stereo partly drawn), for which the outcome was inactive.

Take `C/C=C(\C)C(=O)O[C@@H](C)[C@H]1CC[C@]2(O)C3CCC4C[C@@H](OC5CC(OC)C(OC6CC(OC)C(OC7CC(OC)C(OC8OC(C)C(OC9OC(CO)C(O)C(O)C9O)C(OC)C8O)C(C)O7)C(C)O6)C(C)O5)CC[C@]4(C)C3[C@H](O)[C@@H](O)[C@]12C` (stereo partly drawn): the outcome is “inactive [at 9.27 µM]”.

On to `CC1OC(O[C@H]2[C@@H](O)C[C@@]3(C)C([C@H](O)C[C@]4(C)C3CC=C3C5CC(C)(C)CC[C@]5(C(=O)OC5OC(CO)C(O)C(O)C5OC5OCC(OC6OCC(OC7OCC(O)C(O)C7O)C(O)C6O)C(OC6OCC(O)(CO)C6O)C5O)CC[C@]34C)[C@]2(C)CO)C(O)C(O)C1O` (stereo partly drawn), for which the outcome is “inactive [at 9.27 µM]”.

As to `CCC(=O)N[C@@H]1Cc2ccccc2[C@H](c2ccccc2)C1`, the call was inactive.

On to `CCC(C)C1NC(=O)C2CCCN2C(=O)C(C(C)C)NC(=O)c2ccccc2NC(=O)C(Cc2ccc(O)cc2)NC(=O)C(C)NC(=O)C(C(C)O)NC1=O` (stereo not drawn) (cyclo([2Abz]VPITAY); configuration not given here), for which the outcome was “inactive [at 17.4 µM]”.

With `C=C1CCC2C(C)(C(=O)O)CC(O)CC2(C)C1CC/C(C)=C/C(=O)O` (stereo not drawn), the outcome was inactive.

For `COc1cc([C@@H]2Oc3c(OC)cc(CCCO)cc3[C@@H]2CO[C@@H]2O[C@H](CO)[C@@H](O)[C@H](O)[C@H]2O)ccc1O`, the outcome is “inactive [at 17.4 µM]”.

For `COc1cccc(-c2ccc([C@@H](Oc3cc(-c4ccc(C[C@H](N)C(=O)O)cc4)nc(N)n3)C(F)(F)F)cc2)c1`, the outcome was inactive.

As to `CCNC(=O)CCC/C=C\C[C@@H]1[C@@H](/C=C/C(O)CCc2ccccc2)[C@@H](O)C[C@@H]1O` (stereo partly drawn), the call was inactive.

Turning to `Cc1[nH]cnc1C1CCN(c2nc3cccc4c3n2CCC4=O)CC1`, the result was inactive.

For `C=C(C)[C@@H](C)[C@H]1O[C@]23C[C@]4(CO2)C(CCC2[C@@]5(C)CC[C@H](O[C@@H]6OC[C@H](O)[C@H](O[C@@H]7O[C@H](CO)[C@@H](O)[C@H](O)[C@H]7O)[C@H]6O[C@@H]6O[C@@H](CO)[C@H](O)[C@H]6O)C(C)(C)C5CC[C@]24C)C3[C@@](C)(O)[C@@H]1OC(C)=O` (stereo partly drawn), the outcome is “inactive [at 9.27 µM]”.

As for `C/C1=C\C[C@H](O[C@@H]2O[C@H](CO)[C@@H](O)[C@H](O)[C@H]2O)/C(C)=C/[C@H]2OC(=O)[C@H](C)[C@@H]2CC1`, the outcome was “inactive [at 17.4 µM]”.

As for `COC(=O)[C@H](CC1C=NC=N1)NCC12CC3CC(CC(C3)C1)C2` (stereo partly drawn), the compound was called inactive.

As for `CC(C)C1=CCC(C)(O)C(OC2OC(CO)C(O)C(O)C2O)C1` (stereo not drawn), the call was inactive.

`COc1cc(NC(=O)c2ccccn2)ccc1Cl`: the outcome was inactive.

For `NCCOCCOCCNC(=O)Cc1ccc(Nc2nc(NCc3ccc(F)cc3)nc(NCC3CCCCC3)n2)cc1`, the outcome was inactive.

On to `CCC(NC(=O)CC(NC(=O)C(CO)NC(=O)C(CC)NC(=O)c1ccc[nH]1)c1ccccc1)C(=O)O` (stereo not drawn), for which the outcome is “inactive [at 17.4 µM]”.

As to `C=C1C[C@]23C[C@H]1CC[C@H]2[C@@]12C=C[C@H](O)[C@@](C)(C(=O)O1)[C@H]2[C@@H]3C(=O)O`, the result was inactive.

In the case of `CC(C)CC(=O)OC[C@H]1O[C@@](COC(=O)CC(C)C)(O[C@H]2O[C@H](CO)[C@@H](O)[C@H](O)[C@H]2O)[C@@H](OC(=O)CC(C)C)[C@@H]1OC(=O)CC(C)C`, the outcome is “inactive [at 17.4 µM]”.

Consider `COc1cc(C2c3cc(O)c(OC)cc3CC(CO)C2CO)ccc1O` (stereo not drawn), for which the result was inactive.

With `N#CCc1ccc(O)cc1O[C@@H]1O[C@H](CO)[C@@H](O)[C@H](O)[C@H]1O`, the outcome was inactive.

Take `C=C1C[C@@]23CC[C@@H]4[C@](C)(C(=O)O)CCC[C@@]4(C)C2=CC[C@H]1C3`: the compound was classed as inactive.

For `C[C@@H]1O[C@@H](O[C@H]2[C@H](OC(C#N)c3ccc(O)cc3)O[C@H](CO)[C@@H](O)[C@@H]2O)[C@H](O)[C@H](O)[C@H]1O` (stereo partly drawn), the outcome is “inactive [at 17.4 µM]”.
